Wnt bcat act: Wnt/beta-catenin pathway activators, primary screen, cell-based, plate reader, single point. Wnt/beta-catenin reporter cell assay, activator. activation, % at 9.35 µM. hit rate 1.2% among 300,000; in the data active = activation above about 30%, passing the limit was not always enough; inconclusive = no clear call, values can overlap the other calls;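 also: 0% = neutral control wells and 100% = positive control wells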
Statin myotox sup: suppressors of statin myotoxicity in C2C12 myotubes, primary screen, cell-based, single point, plate reader; C2C12 myotubes + simvastatin, ATP luminescence, 48 h; scaled: DMSO 0, geranylgeraniol control 100; rescue of ATP level, % at 7.49 µM; hit rate 0.78% among 330,000;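 active = mean ATP rescue above about 67%, or every replicate alone reaching that limit, limit read from the data, passing the limit was not always enough; inconclusive = no clear call, values can overlap the other calls; inactive = mean under the limit and some replicate under it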;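 also: myotubes were challenged with 10 µM simvastatin during compound exposure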
MITF TRPM1 HTS: activators of MITF-driven TRPM1 promoter reporter, primary screen, cell-based, SK-MEL-5, luciferase, single point; SK-MEL-5 TRPM1-promoter luciferase, 24 h; % of positive control, neutral wells = 0; AID 588334, 2011; activation, % at 12.5 µM; hit rate 0.75% among 300,000;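 active = mean activation of at least 80% with every replicate also reaching 80%; inconclusive = mean reaches 80% but some replicate falls short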;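 also: 0% = neutral control wells and 100% = parthenolide positive control wells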
esBAF inh: Bmi1 luciferase reporter increase in mESCs, primary screen, esBAF inhibitor project, mouse ES cells, Bmi1 luciferase knock-in, single point. 24 h; 100% = twice the neutral-well signal. reporter increase, % at 12.5 µM. hit rate 2% among 350,000. AID 602393, 2012; in the data active = activation above about 40%; inconclusive = no clear call, values can overlap the other calls;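 also: 0% = median of the plate's neutral control wells and 100% = double that signal; a rise in the Bmi1 reporter signal indicates esBAF inhibition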
EBV LMP1 NFkB: EBV LMP1-driven NF-kappaB luciferase reporter inhibitors, primary screen, cell-based, luminescence, single point; LMP1-induced NF-kappaB luciferase reporter cells; hit rate 0.69% among 350,000; inhibition, % at 12.5 µM; in the data active = inhibition above about 41%; inconclusive = no clear call, values can overlap the other calls;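 also: 0% = neutral control wells and 100% = reference inhibitor control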
MITF TRPM1 inh: inhibitors of MITF-dependent TRPM1 promoter reporter, primary screen, cell-based, SK-MEL-5, single point, luciferase; SK-MEL-5 TRPM1 promoter luciferase, 24 h; inhibition, % at 12.5 µM; hit rate 0.83% among 330,000; AID 488899, 2010;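 active = mean inhibition across replicates of 60% or more, whatever share of single replicates reaches that level; inconclusive = some that reach 60%, reason not given; inactive = mean inhibition across replicates below 60%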
An asterisk follows results filed as active; ? = inconclusive; / = no result shown. An excerpt weighted towards active compounds, which were near 4% of everything screened.

SMILES | Wnt bcat act | Statin myotox sup | MITF TRPM1 HTS | esBAF inh | EBV LMP1 NFkB | MITF TRPM1 inh
O=C(c1ccccc1)c1cc(Cl)ccc1N1C(=O)C=CC1=O | -4 | -14 | -83 | -17 | 9 | 84*
CC1CCN(C(=O)CN(Cc2ccc(Cl)cc2)S(C)(=O)=O)CC1 | -2 | 4 | 7 | -4 | 6 | -3
Oc1oc(-c2ccccc2)nc1C=NCc1ccccc1 | 16 | 13 | 103* | 56* | -7 | -99
CCc1sc(C(=O)Nc2ccc(N3CCOCC3)cc2)cc1C | -2 | -55 | 53 | / | -13 | -51
O=C(Oc1ccc(Cl)cc1)N1CCOCC1 | 0 | -12 | 1 | 16 | 1 | -1
CCOC(=O)c1cnc(-c2ccccc2)nc1Oc1ccc(Cl)cc1 | / | 29 | -1 | -12 | 1 | 2
CCOC(=O)N1CCN(C(=O)c2cc(COc3cccc(C(F)(F)F)c3)on2)CC1 | 21 | / | 38 | / | -15 | -50
Cc1ccc(-c2nc3cc(C)c(Br)c(C)n3c2Cc2cccc(F)c2)cc1 | 11 | 4 | / | 54* | / | /
Cc1ccc(C)c(S(=O)(=O)N2CCN(Cc3ccc(O)c4ncccc34)CC2)c1 | -6 | / | -74 | / | 19 | 74*
CN(C)c1cccc(C(=O)Nc2cccc(S(=O)(=O)NC3=NCCC3)c2)c1 | 9 | 2 | 6 | 55* | -16 | -3
CC[C@@]1(O)C(=O)OCc2c1cc1n(c2=O)Cc2cc3c(N)cccc3nc2-1 | -18 | -19 | -80 | -74 | 83* | 80*
O=C1c2ccccc2C(=O)N1CN(C(=O)COc1ccccc1)c1ccc(F)cc1 | -4 | 114* | 13 | 3 | 1 | -16
Cc1cc2ncc(C(N)=O)cn2n1 | 1 | -5 | 5 | -1 | 4 | -8
COc1ccc(-c2nc(-c3ccccn3)no2)cc1 | -29 | / | -85 | / | 81* | 87*
CC(C)NC(=O)Nc1ccc2c(c1)C(=O)N([C@@H](C)CO)C[C@H](C)[C@H](CN(C)S(=O)(=O)c1ccccc1)OCCCC[C@H](C)O2 | -2 | -2 | / | 11 | -6 | /
CCC(Sc1nc2n[nH]c(C)c2c(=N)n1-c1ccc(C)c(Cl)c1)C(=O)N1CCOCC1 (stereo not given) | 3 | 96* | 12 | 3 | -12 | -10
CCOC(=O)c1sc2nc(C)nc(Nc3ccccc3)c2c1C | -2 | / | -11 | / | 6 | 14
O=C(Nc1ncc(S(=O)(=O)c2ccc([N+](=O)[O-])cc2)s1)c1ccccc1F | 4 | -15 | 3 | 4 | 7 | 0
Cc1cc(/C=C(/C#N)c2cccc(F)c2)c(C)n1-c1cccnc1 | 1 | 25 | 88* | 21 | -40 | -83
CC(=O)c1sc(NC(=O)c2ccc(F)c(F)c2)nc1C | / | 19 | 23 | 8 | -17 | -26
COc1ccc(CCC(=O)N/N=C/c2ccc3c(c2)OCO3)cc1 | 2 | 2 | 18 | 56* | 1 | -16
Cc1ccc(N=Nc2ccc(O)c3ncccc23)cc1 | -7 | / | -86 | / | 13 | 87*
CCS(=O)(=O)c1ccc(N=Nc2ccc(O)c3ncccc23)c(OC)c1 | -1 | / | -65 | / | -14 | 66*
CC(C)CC#Cc1cnc2c(c1)C(=O)N([C@@H](C)CO)C[C@@H](C)[C@H](CN(C)C(=O)c1ccc3c(c1)OCO3)O2 | / | 78* | / | 2 | / | /
CN(C)c1ccc(/C=C/c2ccc3ccccc3[n+]2C)cc1 | -16 | -70 | -87 | -65 | 22 | 88*
SMILES | Wnt bcat act | Statin myotox sup | MITF TRPM1 HTS | esBAF inh | EBV LMP1 NFkB | MITF TRPM1 inh
O=c1c(Br)c(Br)cnn1-c1ccccc1 | -9 | / | -92 | / | 2 | 92*
O=C1NCCN/C1=C\C(=O)c1ccc(Br)cc1 | 63* | / | / | / | / | /
CN(C)C(=O)[C@H]1[C@H](CO)[C@H]2Cn3c(ccc(C4=CCCCC4)c3=O)[C@H]2N1CC1CC1 | / | 12 | / | 3 | / | /
COc1ccc(S(=O)(=O)N2CCCCC2c2cc(C(=O)Nc3ccc4c(c3)OCO4)no2)cc1 (stereo not given) | -1 | -11 | / | 16 | / | /
Oc1[nH]c2ccccc2c1N=Nc1ccccc1F | 18 | 5 | 37 | 86* | -68 | -39
O=[N+]([O-])c1nn(-c2ccccc2)n(O)c1=NCc1ccc2c(c1)OCO2 | -12 | 9 | 5 | 2 | 2 | 1
Cc1ccc(C)c(/C=N/n2cc(-c3ccccc3)[nH]c2=S)c1 | 0 | / | 3 | / | 9 | -5
COc1ccc(C(=O)Cn2nnc(-c3ccccc3F)n2)cc1 | 10 | 17 | 14 | 6 | 12 | -13
O=C(Cn1cc2c(n1)CCCCC2)Nc1ccccc1Br | -1 | -4 | 16 | -3 | -2 | -13
COc1ccc(C(=O)OCc2cc(=O)n3c(C)csc3n2)cc1F | 19 | -4 | 106* | 73* | -4 | -103
C/C=C/c1cnc2c(c1)C(=O)N([C@@H](C)CO)C[C@H](C)[C@@H](CN(C)S(=O)(=O)c1ccc(F)cc1)O2 | / | 17 | / | 2 | / | /
O=C(CSc1cn(CC(=O)N2CCOCC2)c2ccccc12)N1CCOCC1 | 6 | -8 | -8 | 3 | 5 | 11
CCCCn1c(CN2CCN(C(=O)OCC)CC2)nc2c1c(=O)n(C)c(=O)n2C | 42* | -3 | -8 | -4 | 4 | 8
CN(C)c1ccc(NC(=O)c2ccc(COc3cccc(Cl)c3)o2)cc1 | / | 6 | 13 | 74* | -26 | -10
COc1ccc(-c2nnc(N(C)C(=O)c3ccco3)s2)cc1OC | 0 | 23 | 29 | 10 | -5 | -19
Cc1ccc(NC(=O)CN(C)C(=O)C2COc3ccccc3O2)cc1 (stereo not given) | -1 | / | -6 | / | -1 | 3
C[C@H](CO)N1C[C@H](C)[C@H](CN(C)C(=O)C2CCC2)Oc2ncc(/C=C/c3ccccc3)cc2C1=O | / | / | / | -2 | / | /
CN(c1ccccc1)C1CCCCC1NS(=O)(=O)c1ccc(Cl)cc1 (stereo not given) | 6 | / | 5 | / | -6 | -9
O=C(CSCc1ccc(Cl)cc1)Nc1ccc(Br)cc1C(=O)O | 2 | 9 | 7 | 3 | 3 | -4
COc1ccc(C(=O)/C=C2\Sc3ccccc3N2C)cc1 | 13 | / | 8 | / | -69 | -9
Cc1cc(-c2ccccc2)nc(N/N=C/c2ccc([N+](=O)[O-])cc2)n1 | 0 | / | 9 | / | 3 | -2
O=C(Nc1ccc(F)c(Cl)c1)c1cccnc1 | -1 | 0 | / | 10 | 6 | -25
CCOC(=O)c1c(C)oc2c1c(C(c1cccnc1)N1CCOCC1)c(O)c1ccccc12 (stereo not given) | / | 1 | 45 | 69* | 5 | -41
CC(NC(=O)c1ccc(N(C)C)cc1)C(c1cccs1)N1CCN(C)CC1 (stereo not given) | / | 6 | 67 | 43* | -21 | -72
